From ChEMBL document CHEMBL1961873, “Compounds: GSK PKIS; Assays: Nanosyn kinase panel” (2012)

Legend:
[1] = target: T1, Inhibitor of nuclear factor kappa-B kinase subunit epsilon (Homo sapiens) (UniProt Q14164); settings: at 1 µM;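 also: reported values are averaged percent inhibition figures against human IKKε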
T1 sequence (whole entry): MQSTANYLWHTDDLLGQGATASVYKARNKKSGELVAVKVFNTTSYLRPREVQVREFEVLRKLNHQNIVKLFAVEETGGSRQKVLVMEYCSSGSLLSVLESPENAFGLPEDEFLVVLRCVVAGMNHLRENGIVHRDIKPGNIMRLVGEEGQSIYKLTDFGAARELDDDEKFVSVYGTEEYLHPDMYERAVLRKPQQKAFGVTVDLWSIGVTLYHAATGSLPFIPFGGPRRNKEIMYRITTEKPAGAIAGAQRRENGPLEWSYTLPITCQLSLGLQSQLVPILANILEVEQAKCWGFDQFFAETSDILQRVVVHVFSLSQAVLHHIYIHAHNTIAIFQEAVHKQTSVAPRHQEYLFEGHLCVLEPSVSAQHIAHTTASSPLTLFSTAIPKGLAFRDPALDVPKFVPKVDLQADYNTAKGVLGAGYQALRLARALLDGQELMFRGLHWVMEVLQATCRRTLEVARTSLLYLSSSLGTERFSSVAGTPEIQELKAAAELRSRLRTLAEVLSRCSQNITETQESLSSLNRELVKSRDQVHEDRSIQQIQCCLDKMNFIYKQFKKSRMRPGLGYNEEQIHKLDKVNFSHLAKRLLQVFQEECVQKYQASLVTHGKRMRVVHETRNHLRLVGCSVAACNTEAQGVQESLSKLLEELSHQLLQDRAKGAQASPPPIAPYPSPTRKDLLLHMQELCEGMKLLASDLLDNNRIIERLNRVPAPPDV

[2] = target: T2, Serine/threonine-protein kinase Nek1 (Homo sapiens) (UniProt Q96PY6); settings: at 0.1 µM
T2 sequence (whole entry): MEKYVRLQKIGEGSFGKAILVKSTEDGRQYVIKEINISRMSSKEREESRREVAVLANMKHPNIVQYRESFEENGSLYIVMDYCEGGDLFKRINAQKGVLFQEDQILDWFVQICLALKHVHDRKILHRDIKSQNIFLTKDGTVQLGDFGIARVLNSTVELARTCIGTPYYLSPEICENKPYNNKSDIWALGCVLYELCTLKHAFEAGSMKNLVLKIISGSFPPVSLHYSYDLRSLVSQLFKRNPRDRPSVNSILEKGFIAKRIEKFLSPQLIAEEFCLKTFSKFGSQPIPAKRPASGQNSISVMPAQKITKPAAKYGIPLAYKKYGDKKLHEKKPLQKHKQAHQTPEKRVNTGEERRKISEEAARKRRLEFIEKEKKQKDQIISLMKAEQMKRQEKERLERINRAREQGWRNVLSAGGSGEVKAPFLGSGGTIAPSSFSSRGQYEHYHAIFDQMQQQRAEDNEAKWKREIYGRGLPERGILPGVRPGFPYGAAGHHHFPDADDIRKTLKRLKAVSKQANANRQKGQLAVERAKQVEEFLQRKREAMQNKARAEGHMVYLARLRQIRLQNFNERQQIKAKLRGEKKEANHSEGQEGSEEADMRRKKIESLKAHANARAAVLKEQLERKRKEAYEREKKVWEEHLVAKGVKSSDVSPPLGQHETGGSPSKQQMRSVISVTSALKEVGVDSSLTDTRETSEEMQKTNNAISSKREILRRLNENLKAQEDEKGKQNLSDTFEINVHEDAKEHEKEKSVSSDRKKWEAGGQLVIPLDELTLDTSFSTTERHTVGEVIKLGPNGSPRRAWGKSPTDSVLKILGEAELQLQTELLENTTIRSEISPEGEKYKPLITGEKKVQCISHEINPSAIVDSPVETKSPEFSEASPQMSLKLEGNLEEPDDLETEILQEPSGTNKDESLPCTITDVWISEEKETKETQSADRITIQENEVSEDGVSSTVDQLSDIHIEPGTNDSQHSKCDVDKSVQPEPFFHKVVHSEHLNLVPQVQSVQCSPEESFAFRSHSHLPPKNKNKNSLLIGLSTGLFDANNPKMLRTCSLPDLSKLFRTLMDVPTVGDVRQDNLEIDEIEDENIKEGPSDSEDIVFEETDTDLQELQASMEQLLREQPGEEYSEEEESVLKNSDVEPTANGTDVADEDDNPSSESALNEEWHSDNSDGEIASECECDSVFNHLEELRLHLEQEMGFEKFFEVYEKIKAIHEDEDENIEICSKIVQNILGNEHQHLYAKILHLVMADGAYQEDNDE

[3] = target: T2, Serine/threonine-protein kinase Nek1 (Homo sapiens); settings: at 1 µM
[4] = target: T3, Serine/threonine-protein kinase Nek2 (Homo sapiens) (UniProt P51955); settings: at 0.1 µM
T3 sequence (whole entry): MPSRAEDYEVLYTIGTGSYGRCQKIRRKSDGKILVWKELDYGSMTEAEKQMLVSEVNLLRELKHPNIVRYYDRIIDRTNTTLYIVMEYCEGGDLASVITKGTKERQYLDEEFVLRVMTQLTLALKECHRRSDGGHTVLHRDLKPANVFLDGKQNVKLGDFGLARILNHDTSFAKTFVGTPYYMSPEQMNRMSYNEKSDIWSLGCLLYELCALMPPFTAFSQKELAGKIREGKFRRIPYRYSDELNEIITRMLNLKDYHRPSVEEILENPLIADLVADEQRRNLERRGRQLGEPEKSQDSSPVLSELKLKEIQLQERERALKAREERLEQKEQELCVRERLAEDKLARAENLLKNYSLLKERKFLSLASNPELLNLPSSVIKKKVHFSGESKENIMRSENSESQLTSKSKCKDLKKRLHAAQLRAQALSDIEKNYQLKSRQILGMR

[5] = target: T3, Serine/threonine-protein kinase Nek2 (Homo sapiens); settings: at 1 µM
[6] = target: Serine/threonine-protein kinase Nek6 (Homo sapiens) (UniProt Q9HC98); settings: at 0.1 µM
Sequence of Serine/threonine-protein kinase Nek6 (Homo sapiens) (Q9HC98 whole entry): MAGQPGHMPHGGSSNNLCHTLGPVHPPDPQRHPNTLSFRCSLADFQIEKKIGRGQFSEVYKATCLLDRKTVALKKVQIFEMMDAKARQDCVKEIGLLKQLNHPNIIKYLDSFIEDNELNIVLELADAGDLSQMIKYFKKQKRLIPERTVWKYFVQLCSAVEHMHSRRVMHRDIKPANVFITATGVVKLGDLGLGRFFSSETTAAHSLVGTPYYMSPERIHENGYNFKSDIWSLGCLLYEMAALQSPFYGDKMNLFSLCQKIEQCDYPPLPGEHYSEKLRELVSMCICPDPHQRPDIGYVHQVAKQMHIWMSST

[7] = target: Serine/threonine-protein kinase Nek6 (Homo sapiens) (UniProt Q9HC98); settings: at 1 µM
[8] = target: Serine/threonine-protein kinase Nek7 (Homo sapiens) (UniProt Q8TDX7); settings: at 0.1 µM
Sequence of Serine/threonine-protein kinase Nek7 (Homo sapiens) (Q8TDX7 whole entry, looked up): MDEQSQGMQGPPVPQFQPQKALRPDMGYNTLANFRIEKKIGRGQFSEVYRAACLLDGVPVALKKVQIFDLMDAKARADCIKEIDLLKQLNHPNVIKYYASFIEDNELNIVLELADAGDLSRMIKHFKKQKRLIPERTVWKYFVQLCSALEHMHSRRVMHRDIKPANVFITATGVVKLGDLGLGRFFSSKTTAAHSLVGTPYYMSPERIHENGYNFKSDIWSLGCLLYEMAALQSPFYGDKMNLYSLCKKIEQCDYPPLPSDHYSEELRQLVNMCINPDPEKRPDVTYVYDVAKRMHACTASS

[9] = target: Serine/threonine-protein kinase Nek7 (Homo sapiens) (UniProt Q8TDX7); settings: at 1 µM
[10] = target: T4, Serine/threonine-protein kinase Nek9 (Homo sapiens) (UniProt Q8TD19); settings: at 0.1 µM
T4 sequence (whole entry): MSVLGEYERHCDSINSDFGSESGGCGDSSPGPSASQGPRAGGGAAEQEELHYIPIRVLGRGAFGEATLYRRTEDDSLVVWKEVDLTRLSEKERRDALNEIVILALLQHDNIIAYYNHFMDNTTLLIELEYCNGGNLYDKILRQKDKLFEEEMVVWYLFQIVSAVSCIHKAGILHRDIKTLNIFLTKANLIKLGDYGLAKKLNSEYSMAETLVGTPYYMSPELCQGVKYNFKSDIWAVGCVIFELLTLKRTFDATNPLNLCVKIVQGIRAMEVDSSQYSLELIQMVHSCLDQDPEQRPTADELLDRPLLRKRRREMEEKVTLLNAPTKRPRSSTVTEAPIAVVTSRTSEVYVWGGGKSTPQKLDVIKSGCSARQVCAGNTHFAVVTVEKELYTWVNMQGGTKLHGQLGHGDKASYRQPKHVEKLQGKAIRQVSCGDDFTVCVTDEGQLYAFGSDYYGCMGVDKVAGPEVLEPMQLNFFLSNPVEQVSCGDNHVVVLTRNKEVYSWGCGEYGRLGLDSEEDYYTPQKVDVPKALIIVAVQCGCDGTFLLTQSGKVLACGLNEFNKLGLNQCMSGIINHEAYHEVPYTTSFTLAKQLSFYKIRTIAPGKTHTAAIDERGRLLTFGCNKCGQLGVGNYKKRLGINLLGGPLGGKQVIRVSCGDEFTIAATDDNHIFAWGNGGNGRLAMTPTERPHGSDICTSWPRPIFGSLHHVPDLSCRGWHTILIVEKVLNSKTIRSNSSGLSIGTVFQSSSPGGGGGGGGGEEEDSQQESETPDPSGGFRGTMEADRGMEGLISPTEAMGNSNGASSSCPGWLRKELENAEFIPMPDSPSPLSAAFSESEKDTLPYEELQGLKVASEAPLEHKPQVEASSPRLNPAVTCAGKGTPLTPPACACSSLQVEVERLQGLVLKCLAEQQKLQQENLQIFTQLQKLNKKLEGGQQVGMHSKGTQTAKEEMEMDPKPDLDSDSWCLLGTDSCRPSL

[11] = target: T4, Serine/threonine-protein kinase Nek9 (Homo sapiens); settings: at 1 µM
[12] = target: Serine/threonine-protein kinase PLK1 (Homo sapiens) (UniProt P53350); settings: at 0.1 µM
Sequence of Serine/threonine-protein kinase PLK1 (Homo sapiens) (P53350 whole entry): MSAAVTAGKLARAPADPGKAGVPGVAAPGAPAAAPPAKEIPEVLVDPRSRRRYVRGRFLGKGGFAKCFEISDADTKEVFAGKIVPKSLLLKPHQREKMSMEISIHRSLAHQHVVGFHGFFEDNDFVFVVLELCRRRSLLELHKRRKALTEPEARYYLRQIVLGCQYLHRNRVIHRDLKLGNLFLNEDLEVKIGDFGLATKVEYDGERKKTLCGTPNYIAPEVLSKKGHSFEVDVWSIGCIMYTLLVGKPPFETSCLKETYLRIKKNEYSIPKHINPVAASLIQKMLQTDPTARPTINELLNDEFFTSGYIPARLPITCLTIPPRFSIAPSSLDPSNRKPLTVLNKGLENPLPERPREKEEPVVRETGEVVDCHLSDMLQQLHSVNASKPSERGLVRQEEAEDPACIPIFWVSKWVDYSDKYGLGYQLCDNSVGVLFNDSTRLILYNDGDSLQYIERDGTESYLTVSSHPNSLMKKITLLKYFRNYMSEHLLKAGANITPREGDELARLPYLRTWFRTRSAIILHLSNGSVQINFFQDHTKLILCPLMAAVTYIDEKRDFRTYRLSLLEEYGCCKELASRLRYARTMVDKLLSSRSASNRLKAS

[13] = target: Serine/threonine-protein kinase PLK1 (Homo sapiens) (UniProt P53350); settings: at 1 µM
[14] = target: T5, Dual specificity protein kinase TTK (Homo sapiens) (UniProt P33981); settings: at 0.1 µM
T5 sequence (whole entry): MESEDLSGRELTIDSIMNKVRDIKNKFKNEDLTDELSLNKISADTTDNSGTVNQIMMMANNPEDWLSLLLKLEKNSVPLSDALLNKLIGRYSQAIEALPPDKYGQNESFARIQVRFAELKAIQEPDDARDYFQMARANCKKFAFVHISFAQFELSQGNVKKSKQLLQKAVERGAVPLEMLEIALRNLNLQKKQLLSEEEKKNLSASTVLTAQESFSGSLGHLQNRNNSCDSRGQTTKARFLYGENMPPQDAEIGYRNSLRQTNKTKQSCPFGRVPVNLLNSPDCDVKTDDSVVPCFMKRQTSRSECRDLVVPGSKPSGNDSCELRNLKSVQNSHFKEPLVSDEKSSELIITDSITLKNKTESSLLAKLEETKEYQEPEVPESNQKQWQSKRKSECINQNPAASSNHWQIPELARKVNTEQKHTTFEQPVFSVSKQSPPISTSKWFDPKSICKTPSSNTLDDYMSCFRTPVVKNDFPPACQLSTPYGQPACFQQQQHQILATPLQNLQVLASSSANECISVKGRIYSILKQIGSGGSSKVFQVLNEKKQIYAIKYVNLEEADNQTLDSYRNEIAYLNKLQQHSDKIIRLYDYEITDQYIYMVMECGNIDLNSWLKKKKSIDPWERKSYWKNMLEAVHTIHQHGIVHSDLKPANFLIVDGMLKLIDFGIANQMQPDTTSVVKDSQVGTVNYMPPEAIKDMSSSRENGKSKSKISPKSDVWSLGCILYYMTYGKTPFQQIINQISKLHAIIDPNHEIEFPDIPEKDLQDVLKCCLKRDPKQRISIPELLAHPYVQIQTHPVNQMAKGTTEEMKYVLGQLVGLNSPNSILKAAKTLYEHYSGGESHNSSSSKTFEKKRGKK

[15] = system: T6, Receptor-type tyrosine-protein kinase FLT3 (Homo sapiens), P36888 [D835Y]; settings: at 1 µM
T6 sequence (whole entry): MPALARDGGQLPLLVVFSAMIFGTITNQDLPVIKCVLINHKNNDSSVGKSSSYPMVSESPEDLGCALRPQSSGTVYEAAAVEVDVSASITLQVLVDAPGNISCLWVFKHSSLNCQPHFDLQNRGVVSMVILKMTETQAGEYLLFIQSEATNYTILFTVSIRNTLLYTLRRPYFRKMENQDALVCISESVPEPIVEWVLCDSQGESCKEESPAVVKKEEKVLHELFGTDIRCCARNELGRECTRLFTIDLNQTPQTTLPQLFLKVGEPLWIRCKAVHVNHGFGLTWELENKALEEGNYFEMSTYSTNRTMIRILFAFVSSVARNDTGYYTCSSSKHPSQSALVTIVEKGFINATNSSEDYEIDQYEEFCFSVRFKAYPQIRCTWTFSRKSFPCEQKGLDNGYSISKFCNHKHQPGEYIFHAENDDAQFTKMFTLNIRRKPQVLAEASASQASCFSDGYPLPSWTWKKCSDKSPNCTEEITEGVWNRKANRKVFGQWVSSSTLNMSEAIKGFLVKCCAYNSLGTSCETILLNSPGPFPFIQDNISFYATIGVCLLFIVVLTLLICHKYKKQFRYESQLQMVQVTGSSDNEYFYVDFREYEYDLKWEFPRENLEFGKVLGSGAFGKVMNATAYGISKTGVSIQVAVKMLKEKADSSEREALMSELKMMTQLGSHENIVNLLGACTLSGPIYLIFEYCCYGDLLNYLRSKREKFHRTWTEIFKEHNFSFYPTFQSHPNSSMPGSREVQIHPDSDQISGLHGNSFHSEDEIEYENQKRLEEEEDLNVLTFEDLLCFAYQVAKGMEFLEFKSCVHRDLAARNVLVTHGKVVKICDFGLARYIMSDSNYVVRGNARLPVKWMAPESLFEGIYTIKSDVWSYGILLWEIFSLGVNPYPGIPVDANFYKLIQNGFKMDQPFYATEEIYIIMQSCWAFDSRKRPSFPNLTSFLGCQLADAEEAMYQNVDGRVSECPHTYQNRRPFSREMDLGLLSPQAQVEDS

[16] = target: Vascular endothelial growth factor receptor 3 (Homo sapiens) (UniProt P35916); settings: at 0.1 µM
Sequence of Vascular endothelial growth factor receptor 3 (Homo sapiens) (P35916 whole entry): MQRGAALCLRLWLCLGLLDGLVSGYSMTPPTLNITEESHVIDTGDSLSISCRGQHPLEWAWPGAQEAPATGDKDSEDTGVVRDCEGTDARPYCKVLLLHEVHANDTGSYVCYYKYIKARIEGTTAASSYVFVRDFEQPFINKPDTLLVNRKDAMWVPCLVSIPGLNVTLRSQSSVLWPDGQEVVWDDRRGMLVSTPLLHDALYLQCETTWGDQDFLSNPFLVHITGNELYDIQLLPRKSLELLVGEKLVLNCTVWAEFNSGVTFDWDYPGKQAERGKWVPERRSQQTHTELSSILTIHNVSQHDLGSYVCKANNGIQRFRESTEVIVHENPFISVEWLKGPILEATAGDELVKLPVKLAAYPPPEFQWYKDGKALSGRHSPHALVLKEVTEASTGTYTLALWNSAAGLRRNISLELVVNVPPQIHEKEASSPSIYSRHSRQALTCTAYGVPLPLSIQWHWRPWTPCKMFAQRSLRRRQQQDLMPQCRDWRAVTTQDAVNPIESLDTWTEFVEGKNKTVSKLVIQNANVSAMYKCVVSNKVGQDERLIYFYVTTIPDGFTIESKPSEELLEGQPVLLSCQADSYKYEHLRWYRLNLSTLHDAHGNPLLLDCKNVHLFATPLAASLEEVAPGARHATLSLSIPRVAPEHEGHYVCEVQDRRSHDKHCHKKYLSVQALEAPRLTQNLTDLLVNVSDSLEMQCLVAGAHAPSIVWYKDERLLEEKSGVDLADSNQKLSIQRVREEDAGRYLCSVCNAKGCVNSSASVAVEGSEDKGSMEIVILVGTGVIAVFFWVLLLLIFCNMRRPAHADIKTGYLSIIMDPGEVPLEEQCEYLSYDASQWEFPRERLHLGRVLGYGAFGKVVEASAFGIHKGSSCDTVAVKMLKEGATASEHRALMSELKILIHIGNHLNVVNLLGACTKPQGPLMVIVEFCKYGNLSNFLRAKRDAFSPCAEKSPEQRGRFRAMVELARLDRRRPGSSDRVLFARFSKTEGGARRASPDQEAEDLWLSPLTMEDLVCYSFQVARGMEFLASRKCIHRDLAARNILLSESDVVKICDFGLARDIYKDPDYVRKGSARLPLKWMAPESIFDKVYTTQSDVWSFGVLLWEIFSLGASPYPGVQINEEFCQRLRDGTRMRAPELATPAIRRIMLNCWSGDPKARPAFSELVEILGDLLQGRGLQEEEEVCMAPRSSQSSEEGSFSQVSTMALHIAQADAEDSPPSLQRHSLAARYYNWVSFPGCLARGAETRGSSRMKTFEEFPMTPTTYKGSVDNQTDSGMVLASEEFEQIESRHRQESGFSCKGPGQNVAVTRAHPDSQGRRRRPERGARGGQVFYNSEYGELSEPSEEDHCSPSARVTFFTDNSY

[17] = target: Vascular endothelial growth factor receptor 3 (Homo sapiens) (UniProt P35916); settings: at 1 µM
[18] = target: Macrophage colony-stimulating factor 1 receptor (Homo sapiens) (UniProt P07333); settings: at 0.1 µM
Sequence of Macrophage colony-stimulating factor 1 receptor (Homo sapiens) (P07333 whole entry): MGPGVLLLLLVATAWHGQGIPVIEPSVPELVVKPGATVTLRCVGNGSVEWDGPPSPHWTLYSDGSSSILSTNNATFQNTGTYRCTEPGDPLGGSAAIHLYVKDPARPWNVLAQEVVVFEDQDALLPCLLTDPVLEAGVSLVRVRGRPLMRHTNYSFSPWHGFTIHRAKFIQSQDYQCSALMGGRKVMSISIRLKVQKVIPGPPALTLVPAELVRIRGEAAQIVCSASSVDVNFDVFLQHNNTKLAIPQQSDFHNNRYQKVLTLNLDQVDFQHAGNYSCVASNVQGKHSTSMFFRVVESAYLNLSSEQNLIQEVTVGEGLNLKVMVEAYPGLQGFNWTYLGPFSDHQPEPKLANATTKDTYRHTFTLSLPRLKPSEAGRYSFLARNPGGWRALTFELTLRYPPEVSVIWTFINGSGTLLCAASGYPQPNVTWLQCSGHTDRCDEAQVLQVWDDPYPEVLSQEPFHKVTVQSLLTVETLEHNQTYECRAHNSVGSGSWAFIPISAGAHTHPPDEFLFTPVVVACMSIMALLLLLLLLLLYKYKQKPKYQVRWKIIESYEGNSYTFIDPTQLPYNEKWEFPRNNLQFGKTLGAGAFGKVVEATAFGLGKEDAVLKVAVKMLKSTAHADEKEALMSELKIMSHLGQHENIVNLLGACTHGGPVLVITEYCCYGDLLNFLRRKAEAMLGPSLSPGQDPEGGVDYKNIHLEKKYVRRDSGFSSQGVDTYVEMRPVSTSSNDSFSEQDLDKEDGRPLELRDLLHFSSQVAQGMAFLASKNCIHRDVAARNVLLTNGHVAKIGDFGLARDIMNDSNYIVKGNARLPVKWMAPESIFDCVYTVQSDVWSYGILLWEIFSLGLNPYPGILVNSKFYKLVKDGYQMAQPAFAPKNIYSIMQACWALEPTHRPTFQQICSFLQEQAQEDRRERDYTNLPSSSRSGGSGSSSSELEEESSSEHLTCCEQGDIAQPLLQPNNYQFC

[19] = target: Macrophage colony-stimulating factor 1 receptor (Homo sapiens) (UniProt P07333); settings: at 1 µM
[20] = target: Tyrosine-protein kinase Fyn (Homo sapiens) (UniProt P06241); settings: at 0.1 µM
Sequence of Tyrosine-protein kinase Fyn (Homo sapiens) (P06241 2-537 limits assumed): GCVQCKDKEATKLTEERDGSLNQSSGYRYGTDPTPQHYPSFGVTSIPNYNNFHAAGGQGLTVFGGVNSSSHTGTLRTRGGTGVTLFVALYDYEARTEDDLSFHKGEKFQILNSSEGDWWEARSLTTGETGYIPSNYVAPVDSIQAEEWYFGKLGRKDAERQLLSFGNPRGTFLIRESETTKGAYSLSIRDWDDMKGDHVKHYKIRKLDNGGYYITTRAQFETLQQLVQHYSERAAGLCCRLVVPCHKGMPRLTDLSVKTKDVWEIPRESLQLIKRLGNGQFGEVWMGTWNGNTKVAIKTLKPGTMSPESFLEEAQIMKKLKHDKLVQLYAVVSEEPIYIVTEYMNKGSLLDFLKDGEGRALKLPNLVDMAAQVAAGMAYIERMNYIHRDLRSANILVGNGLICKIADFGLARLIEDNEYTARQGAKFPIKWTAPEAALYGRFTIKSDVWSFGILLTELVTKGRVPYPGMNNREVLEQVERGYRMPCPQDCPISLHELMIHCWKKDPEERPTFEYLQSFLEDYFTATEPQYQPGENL

Row | SMILES | inhibition [1] [%] | inhibition [2] [%] | inhibition [3] [%] | inhibition [4] [%] | inhibition [5] [%] | inhibition [6] [%] | inhibition [7] [%] | inhibition [8] [%] | inhibition [9] [%] | inhibition [10] [%] | inhibition [11] [%] | inhibition [12] [%] | inhibition [13] [%] | inhibition [14] [%] | inhibition [15] [%] | inhibition [16] [%] | inhibition [17] [%] | inhibition [18] [%] | inhibition [19] [%] | inhibition [20] [%]
1 | Nc1nc(-c2ccc(F)cc2)c(-c2ccc3ncccc3n2)s1 | 7.4 | 2.04 | 36 | 4.57 | 6.71 | 2.87 | 5.03 | 3.03 | 3.14 | 11.5 | 11.1 | 3.57 | 6.9 | 9.86 | 6.56 | 4.58 | 11.6 | 3.44 | 7.59 | 2.8
2 | CCCN1CCC(c2ccc(Nc3nc(Nc4cc(F)ccc4C(N)=O)c4cc[nH]c4n3)c(OC)c2)CC1 | 5.85 | 4.68 | 21.6 | 4.85 | 17.6 | 4.35 | 8.4 | 7.49 | 8.87 | 8.38 | 32.5 | 12.5 | 49.8 | 81.5 | 56 | -1.93 | 2.22 | 34.3 | 81.5 | 3.91
